In PubChem BioAssay AID686978 (National Center for Advancing Translational Sciences (NCATS), 2013):
Screen size: about 420,000 compounds; about 64,000 (15%) were called active. Inconclusive results (about 27%) are left out. The list is a sample of the results. A number with no mark means an inactive call. Calls come from the whole dose curve; as a rule, active = well fitted inhibition curve with a large enough effect; inconclusive = small, poorly fitted or top-dose-only effect; inactive = flat fitted curve, though single readings scatter.

assay: qHTS for Inhibitors of human tyrosyl-DNA phosphodiesterase 1 (TDP1): qHTS in cells in absence of CPT; conditions: DT40 Tdp1-/- hTDP1 cells, no CPT, ATP luminescence, 48 h; activity change, negative = growth inhibition: at 46.2 µM (top of the series); note: nearly all actives have a fitted effect of over 55% in size
In short: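 Chicken DT40 Tdp1-/- cells complemented with human TDP1, screened without camptothecin (DMSO vehicle only), 400 cells/well. Compounds pin-transferred, cells incubated at 37 °C for at least 48 hr. Growth read as ATP-dependent luminescence (CellTiter-Glo, 30 min at RT).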
% is set by controls: 0 for no effect and ±100 for the full control effect; potency is the fitted concentration of half-maximal effect.

Row | SMILES | activity change, negative = growth inhibition [%] | Potency
1 | COc1cc2c(cc1OC)C(c1ccncc1)CC(=O)N2 (stereo not drawn) | 18.7 | 
2 | CC(=O)Nc1ccc(S(=O)(=O)N(C)c2nc3ccccc3nc2Cl)cc1 |  | 23.1 µM (active)
3 | CSCc1nnc(NC(=O)c2ccc(S(=O)(=O)N3CCCCC3C)cc2)o1 (stereo not drawn) |  | 20.6 µM (active)
4 | O=C(CN1C(=O)COc2ccccc21)Nc1ccc(F)cc1 | -26.2 | 
5 | CCN([C@H](CO)C(C)C)S(=O)(=O)c1ccccc1Br | -1.36 | 
6 | COc1ccc2cc(-c3nc(Cl)c4c5c(sc4n3)CC(C)CC5)c(=O)oc2c1 (stereo not drawn) | -12.7 | 
7 | CCN(CC)CCCNC(=O)c1cn(C)c2ccc(S(=O)(=O)N(C)C3CCCCC3)cc2c1=O | 3.24 | 
8 | Cc1ccc(S(=O)(=O)N(C)C)cc1NC(=O)COC(=O)c1c(C)noc1C | -6.14 | 
9 | Cn1c(=O)c2sccc2n2c(CCC(=O)NCc3ccccc3Cl)nnc12 | -28.7 | 
10 | CCOc1ccc2ccccc2c1/C=N/NC(=O)c1c(C)cc(C)[nH]c1=O | -10.3 | 
11 | C=CCc1cccc2cc(C(=O)OCC)c(=O)oc12 | -20 | 
12 | Cc1cc(-c2ccc(/C=N/n3cnnc3)o2)c([N+](=O)[O-])cc1C | -27.1 | 
13 | Cc1ccc(C(=O)N2CCc3cc(CNC(=O)c4ccc(Br)cc4)ccc32)cc1 |  | 14.6 µM (active)
14 | Cc1cccc(C(=O)Nc2ccccc2C(=O)NCc2cccnc2)c1 | -2.04 | 
15 | O=C1[C@@H]2C(c3cccnc3)=NO[C@@H]2C(=O)N1c1ccc(Cl)cc1Cl | -44.3 | 
16 | COc1nc(-c2ccc(Cl)cc2)ccc1-c1noc(-c2cccs2)n1 | -8.38 | 
17 | CCCC(=O)n1nc(-c2ccccc2)nc1N | -4.29 | 
18 | Clc1ccc(C2CC(c3cccs3)n3ncnc3N2)cc1Cl (stereo not drawn) | -22 | 
19 | CCN(CC)C(=O)CS(=O)CC(=O)Nc1cc(OCCOC)c(Cl)cc1Cl (stereo not drawn) | -3.24 | 
20 | COCCn1c(=S)[nH]c2cc(C(=O)NCCc3ccc(OC)c(OC)c3)ccc2c1=O | -6.65 | 
21 | COc1ccc(CN2C[C@H]3CON(C)[C@H]3C[C@H]2c2ccc(-c3cccc(F)c3)cc2)cc1 |  | 16.4 µM (active)
22 | CN(Cc1ccccc1)C(=O)CCNC(=O)Cn1cnc2ccccc2c1=O | -15.3 | 
23 | Cc1nnc(SCC(=O)N2CCc3ccccc32)n1-c1ccccc1 | -15.9 | 
24 | C/C(=N\NS(=O)(=O)c1cccc([N+](=O)[O-])c1)c1cc2ccccc2o1 | -20.6 | 
25 | COC(=O)CSc1ncnc2c1cnn2-c1ccc(C)cc1C | -16.2 | 
26 | COc1ccc(N2CCN(CCNC(=O)Nc3cc(Cl)ccc3Cl)CC2)cc1 | -3.29 | 
27 | CCOC(=O)c1cnc2c(C)cc(C)cc2c1Nc1ccc(N2CCOCC2)cc1 |  | 5.8 µM (active)
28 | CC(C)(C)OC(=O)N/N=C/c1cn(-c2ccccc2)nc1-c1cccnc1 | -26.1 | 
